The inhibition is the drop in the measured response relative to a control, in per cent.

Molecules are shown by their SMILES.

Here are results for 16 compounds from ChEMBL document CHEMBL1961873, “Compounds: GSK PKIS; Assays: Nanosyn kinase panel” (2012).
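Also: reported value is the mean inhibition, from the GSK PKIS kinase screening panel.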

The assay deals with T1, Testis-specific serine/threonine-protein kinase 1 (Homo sapiens) (UniProt Q9BXA7).
T1 sequence (whole entry): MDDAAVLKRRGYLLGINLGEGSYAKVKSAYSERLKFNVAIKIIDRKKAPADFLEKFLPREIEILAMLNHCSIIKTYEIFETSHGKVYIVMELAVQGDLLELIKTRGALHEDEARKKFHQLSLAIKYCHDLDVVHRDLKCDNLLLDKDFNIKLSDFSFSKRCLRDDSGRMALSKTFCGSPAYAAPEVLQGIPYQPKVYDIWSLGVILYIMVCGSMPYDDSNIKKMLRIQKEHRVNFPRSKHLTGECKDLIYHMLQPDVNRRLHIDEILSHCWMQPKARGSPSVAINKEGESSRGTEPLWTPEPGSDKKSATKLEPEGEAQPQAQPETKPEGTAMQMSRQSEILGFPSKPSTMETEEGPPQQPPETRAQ
Particulars: at 1 µM.
For the compound `COc1ccc2ncn(-c3cc(O[C@H](C)c4ccccc4Cl)c(C(N)=O)s3)c2c1`, the inhibition came out at 2.54%.

Turning to `C#Cc1cccc(Nc2ncnc3ccc(OCCCCNCCS(C)(=O)=O)cc23)c1`, the inhibition came out at 6.34%.

On to `NS(=O)(=O)c1ccc(Nc2cc(-c3ccc(O)c(F)c3)n[nH]2)cc1`, for which the inhibition was -0.04%.

For `C[C@@H](Oc1cc(-n2cnc3ccc(OCC4CCN(C)CC4)cc32)sc1C(N)=O)c1ccccc1Cl`, the inhibition amounted to 13.6%.

Take `Fc1ccc(-c2ncn(CCCN3CCOCC3)c2-c2ccncc2)cc1`: the inhibition was -0.42%.

As for `NS(=O)(=O)c1ccc(N/N=C2\C(=O)Nc3ccc(C(=O)NCCCn4ccnc4)cc32)cc1`, the inhibition worked out at 13.3%.

On to `COc1ccc2cc(-c3c(-c4ccncc4)nc(-c4ccc(S(C)(=O)=O)cc4C)n3C)ccc2c1`, for which the inhibition came to 6.64%.

As to `Clc1ccc(CNc2nccc(-c3cnn4ncccc34)n2)cc1`, the inhibition is -0.65%.

As for `COC(=O)Nc1nc2ccc(Sc3ccc(NC(=O)Nc4cc(C(F)(F)F)ccc4F)cc3)cc2[nH]1`, the inhibition was -2.84%.

`Fc1ccc(-c2ncn(C3CCNCC3)c2-c2ccnc(Oc3ccc4c(c3)OCO4)n2)cc1`: the inhibition came out at 4.17%.

Consider `Cc1ccc(C(=O)NC(C)C)cc1-c1ccc(C(=O)NCC2CC2)cc1`, for which the inhibition was -1.52%.

With `CCS(=O)(=O)c1ccc(OC)c(Nc2ncc(-c3ccccc3Cl)o2)c1`, the inhibition was -0.15%.

Turning to `NC(=O)c1cc(-c2ccncc2)cc(-c2ccccc2)c1N`, the inhibition amounted to 5.71%.

For `c1ccc(-c2n[nH]cc2-c2ccnc(-c3ccc(OCCN4CCOCC4)cc3)c2)nc1`, the inhibition is -3.08%.

As to `Cc1ccc(C(=O)NC2CCC2)cc1-c1ccc(C(=O)NCC2CC2)cc1`, the inhibition stood at 1.32%.

For `CN(c1ccc(NC(=O)Nc2c(Cl)cccc2Cl)cc1)c1ccnc(Nc2cccc(CS(C)(=O)=O)c2)n1`, the inhibition worked out at 3.33%.
